From publication PMC4336329 (PLoS ONE, 2015)
The whole screen tested about 310,000 compounds, of which about 14,000 (4.5%) showed an effect of 50% or more. Effects have a minus sign here. This excerpt belongs to a sample that is enriched for strong results.

target: human ether-à-go-go-related gene (hERG) potassium channel (human, UniProt Q12809); assay: primary screen, population patch clamp on CHO cells stably expressing hERG; higher = less effect of the substance
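Note: peak tail current of the secondary pulse compared with the same well before compound.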

human ether-à-go-go-related gene (hERG) potassium channel, sequence (Q12809 whole entry, looked up): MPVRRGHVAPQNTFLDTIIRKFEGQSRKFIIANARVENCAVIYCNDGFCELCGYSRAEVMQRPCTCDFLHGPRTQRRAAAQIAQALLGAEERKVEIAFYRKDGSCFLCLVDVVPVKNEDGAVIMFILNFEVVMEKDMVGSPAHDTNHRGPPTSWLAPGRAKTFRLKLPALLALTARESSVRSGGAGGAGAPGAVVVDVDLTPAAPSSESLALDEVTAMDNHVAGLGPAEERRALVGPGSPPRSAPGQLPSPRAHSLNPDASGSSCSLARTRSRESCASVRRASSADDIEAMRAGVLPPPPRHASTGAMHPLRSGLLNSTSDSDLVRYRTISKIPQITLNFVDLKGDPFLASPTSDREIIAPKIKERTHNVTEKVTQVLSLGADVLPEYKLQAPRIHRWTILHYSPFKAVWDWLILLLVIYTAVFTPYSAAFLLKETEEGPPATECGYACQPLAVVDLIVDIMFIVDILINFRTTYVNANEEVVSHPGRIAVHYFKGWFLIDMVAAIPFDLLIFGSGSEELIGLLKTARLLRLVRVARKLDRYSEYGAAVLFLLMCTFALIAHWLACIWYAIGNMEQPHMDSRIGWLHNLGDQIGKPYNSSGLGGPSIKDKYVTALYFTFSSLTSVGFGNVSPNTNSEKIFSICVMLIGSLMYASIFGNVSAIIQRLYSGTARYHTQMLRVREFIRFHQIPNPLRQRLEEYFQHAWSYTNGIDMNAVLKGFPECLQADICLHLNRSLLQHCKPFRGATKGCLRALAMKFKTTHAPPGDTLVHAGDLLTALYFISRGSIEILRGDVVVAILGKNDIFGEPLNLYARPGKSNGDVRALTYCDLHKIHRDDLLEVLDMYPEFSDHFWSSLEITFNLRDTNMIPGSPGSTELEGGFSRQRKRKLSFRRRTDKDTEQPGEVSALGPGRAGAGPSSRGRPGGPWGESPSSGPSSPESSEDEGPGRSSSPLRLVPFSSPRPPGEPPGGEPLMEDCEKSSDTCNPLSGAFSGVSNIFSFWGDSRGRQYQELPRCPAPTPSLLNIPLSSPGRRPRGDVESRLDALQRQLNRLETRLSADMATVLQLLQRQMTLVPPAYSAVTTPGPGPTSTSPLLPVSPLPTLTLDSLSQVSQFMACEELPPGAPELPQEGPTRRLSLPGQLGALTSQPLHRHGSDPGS

Compared with `COc1ccc(C2N(C(=O)C(F)(F)F)C(C)CN2S(=O)(=O)c2ccc(C)cc2)cc1` (stereo not drawn), `Cc1ccc(C(=O)O/N=C/c2c(Cl)n(C)c3ccccc23)cc1` is higher in “hERG current change (%, negative = inhibition) at 10uM” value: 11.2% for the first, 16.2% for the second.

Going from `Cc1ccc(C2NC(=O)c3c(sc(C)c3C)N2)c(O)c1` (stereo not drawn) to `Cc1cccc(C)c1NC(=O)C1(C)c2cccc[n+]2CC(=O)N1Cc1cccs1.[I-]` (stereo not drawn), the “hERG current change (%, negative = inhibition) at 10uM” value rises from -3.45% to 6.18%.

Compared with `CCOc1ccc(-n2c(CC)nc3ccccc3c2=O)cc1`, `CCn1c(/C=C\c2ccccc2C)nc2ccccc2c1=O` is lower in “hERG current change (%, negative = inhibition) at 10uM” value: 1.33% for the first, -19.1% for the second.

Going from `N#Cc1nc(-c2cccc(Cl)c2)oc1N1CCC(C(N)=O)CC1` to `O=C(Nc1cccc(Cl)c1)Nc1nnc(-c2ccccc2)o1`, the “hERG current change (%, negative = inhibition) at 10uM” value rises from 0.912% to 3.18%.

Going from `CCOC(=O)C1C(=O)NC(N2CCCCC2)=NC1c1ccco1` (stereo not drawn) to `O=C(Nc1cc([N+](=O)[O-])ccc1N1CCCC1)c1cccs1`, the “hERG current change (%, negative = inhibition) at 10uM” value falls from 8.22% to -65.4%.

First: COc1ccc(S(=O)(=O)Nc2cccc(S(=O)(=O)NC3=NCCC3)c2)cc1[N+](=O)[O-]
Second: COc1ccc(NC(=O)/C=C/c2ccccc2[N+](=O)[O-])c(OC)c1
The “hERG current change (%, negative = inhibition) at 10uM” value of the first is higher: 18.6% for the first, 4.66% for the second.

First: O=C(N/N=C/c1cn(-c2ccccc2)nc1-c1cccnc1)c1cccnc1
Second: O=C(N/N=C/c1cn(-c2ccccc2)nc1-c1cccnc1)c1ccccc1
The “hERG current change (%, negative = inhibition) at 10uM” value of the first is higher: -50.3% for the first, -60.7% for the second.

Going from `O=C(N/N=C/c1cn(-c2ccccc2)nc1-c1cccnc1)c1ccc(F)cc1` to `NC(=O)N/N=C/c1cn(-c2ccccc2)nc1-c1cccnc1`, the “hERG current change (%, negative = inhibition) at 10uM” value rises from -41.3% to 4.92%.

Compared with `NC(=S)N/N=C/c1cn(-c2ccccc2)nc1-c1cccnc1`, `CC(C)(C)OC(=O)N/N=C/c1cn(-c2ccccc2)nc1-c1cccnc1` is lower in “hERG current change (%, negative = inhibition) at 10uM” value: 11.8% for the first, -49.3% for the second.

First: CCn1ccnc1CN(C)C(=O)CCc1nnc(CCC2CCCCC2)o1
Second: CCOc1ncccc1C(=O)N1CCN(c2cc(Cl)ccc2C)CC1
The “hERG current change (%, negative = inhibition) at 10uM” value of the first is lower: -27.7% for the first, -4.75% for the second.

First: C=Cn1ccnc1P(=S)(c1ccc(N(C)C)cc1)c1nccn1C=C
Second: CCC1(c2ccccc2)NC(=S)N(c2ccc(C)cc2)N1 (stereo not drawn)
The “hERG current change (%, negative = inhibition) at 10uM” value of the first is lower: 3.93% for the first, 22% for the second.

Going from `O=c1c2ccccc2nc(-c2ccc(Cl)cc2)n1C1CCS(=O)(=O)C1` (stereo not drawn) to `CN(C(=O)CSc1nc(-c2ccccc2)cs1)C1CCS(=O)(=O)C1` (stereo not drawn), the “hERG current change (%, negative = inhibition) at 10uM” value falls from -2.23% to -19.6%.

Going from `O=C(CN1CCN(Cc2ccccc2)CC1)N1N=CCC1c1ccccc1` (stereo not drawn) to `[Cl-].c1ccc(CC[C@@H]2CC[C@@H](CCc3ccccc3)N2)cc1`, the “hERG current change (%, negative = inhibition) at 10uM” value falls from -1.06% to -66%.

First: CC(=O)Nc1ccc(N(C(=O)CNC(=O)c2cccs2)C(C(=O)NCC2CCCO2)c2ccccc2)cc1 (stereo not drawn)
Second: COC(=O)c1ccc(N2CCN(C)CC2)c(NC(=O)c2cccs2)c1
The “hERG current change (%, negative = inhibition) at 10uM” value of the first is higher: 13.2% for the first, -8.75% for the second.

Compared with `O=C(O)C1CSC(CCc2ccccc2)N1` (stereo not drawn), `c1ccc(CCC2Cc3ccccc3N2)cc1` (stereo not drawn) is lower in “hERG current change (%, negative = inhibition) at 10uM” value: 14% for the first, -0.839% for the second.

Compared with `COC(=O)c1[nH]c2ccccc2c1NC(=O)Oc1ccccc1`, `O=C(Nn1c(COc2ccccc2)nc2ccccc2c1=O)C(Cl)(Cl)Cl` is lower in “hERG current change (%, negative = inhibition) at 10uM” value: 12% for the first, 9.26% for the second.

Going from `CN1CCN(c2ccc([N+](=O)[O-])cc2Cl)CC1` to `CN1CCN(c2cc([N+](=O)[O-])ccc2Cl)CC1`, the “hERG current change (%, negative = inhibition) at 10uM” value rises from -52.2% to -23.3%.

Going from `O=[N+]([O-])c1ccc(N2CCN(c3ccc(Cl)nn3)CC2)c(Cl)c1` to `COc1ccc(N2CCN(c3ccc([N+](=O)[O-])cc3Cl)CC2)cc1`, the “hERG current change (%, negative = inhibition) at 10uM” value rises from -23.7% to -12.1%.

First: Cc1ccc([N+](=O)[O-])cc1NC(=O)c1cccs1
Second: CN1CCN(c2ccc([N+](=O)[O-])cc2NC(=O)c2cccs2)CC1
The “hERG current change (%, negative = inhibition) at 10uM” value of the first is higher: 18.4% for the first, -55.2% for the second.

Compared with `O=[N+]([O-])c1ccc(N2CCNCC2)c(Cl)c1`, `O=C(Nc1ccccc1N1CCCC1)c1ccc([N+](=O)[O-])cc1Cl` is lower in “hERG current change (%, negative = inhibition) at 10uM” value: -6.48% for the first, -21.5% for the second.

First: O=C(Nc1cc([N+](=O)[O-])ccc1N1CCCC1)c1ccccc1
Second: CN1CCN(c2ccc([N+](=O)[O-])cc2NC(=O)c2ccccc2Cl)CC1
The “hERG current change (%, negative = inhibition) at 10uM” value of the first is higher: -33.3% for the first, -71.1% for the second.

Going from `O=C(Nc1cc([N+](=O)[O-])ccc1N1CCOCC1)c1cccs1` to `CN1CCN(c2ccccc2NC(=O)c2ccc([N+](=O)[O-])cc2Cl)CC1`, the “hERG current change (%, negative = inhibition) at 10uM” value falls from 1.15% to -34.9%.

First: Cc1ccc2nc(C)c(CN3CCN(c4ccc([N+](=O)[O-])cc4Cl)CC3)n2c1
Second: Cc1cccc(NC(=O)C(C)n2cc([N+](=O)[O-])cn2)n1 (stereo not drawn)
The “hERG current change (%, negative = inhibition) at 10uM” value of the first is lower: -69.3% for the first, -7.48% for the second.

Compared with `COC(=O)C1=C(N)Oc2cc(C)n(Cc3ccncc3)c(=O)c2C1c1cccnc1` (stereo not drawn), `Cc1ccc(NC(=O)COc2ccc(CCO)cc2-n2nc3ccccc3n2)cc1C` is higher in “hERG current change (%, negative = inhibition) at 10uM” value: -14.8% for the first, 6.89% for the second.

First: CC(C)c1ncc(S(=O)(=O)c2ccc(C(F)(F)F)cn2)c(N)n1
Second: COc1ccc(NC(=O)c2ccc(COCC(F)(F)C(F)F)cc2)cc1OC
The “hERG current change (%, negative = inhibition) at 10uM” value of the first is higher: 11.6% for the first, 7.39% for the second.

Going from `CCCCN1Cc2c(nc3cc(-c4ccccc4)[nH]n3c2=O)C1=O` to `CCCNCc1cc(OC)c(OCc2ccccc2)cc1Br.Cl`, the “hERG current change (%, negative = inhibition) at 10uM” value falls from 6.51% to -28.2%.

First: Clc1ccccc1-c1nn2c(-c3ccncc3)nnc2s1
Second: O=C(Nc1cccc(Cl)c1)OCc1cn(-c2ccccc2)nn1
The “hERG current change (%, negative = inhibition) at 10uM” value of the first is higher: -7.89% for the first, -52.6% for the second.

Compared with `Cn1c(=O)oc2cc(S(=O)(=O)NCCC(=O)Nc3ccc4c(c3)OCCO4)ccc21`, `CCN(Cc1ccc(OC)c(F)c1)C(=O)c1cc2ccccc2o1` is lower in “hERG current change (%, negative = inhibition) at 10uM” value: 2.4% for the first, -24.7% for the second.

Going from `CCOc1ccc(CCNC(=O)COC(=O)c2cccnc2OCC)cc1OCC` to `CCOCCCNCc1ccc(OCc2ccccc2C)c(OC)c1.Cl`, the “hERG current change (%, negative = inhibition) at 10uM” value falls from -1.87% to -24.4%.

Going from `CCN(Cc1ccc(OC)c(F)c1)C(=O)c1oc2ccccc2c1COC` to `COc1ccc(CN(C)C(=O)c2oc3ccccc3c2CSC)cc1F`, the “hERG current change (%, negative = inhibition) at 10uM” value rises from -54.6% to 14.4%.

First: CC(/C=C/c1cccc([N+](=O)[O-])c1)=N/NC(=O)c1cccnc1
Second: CC(C(=O)Nc1cccnc1)n1cc([N+](=O)[O-])cn1 (stereo not drawn)
The “hERG current change (%, negative = inhibition) at 10uM” value of the first is lower: -22.7% for the first, 17.7% for the second.

Compared with `O=c1c(C(c2ccc(F)cc2)c2c(O)nc3n(c2=O)CCCS3)c(O)nc2n1CCCS2`, `O=C(/C=C/c1ccc(F)cc1)NC(=S)Nc1ccccc1C(=O)NC1CCCCC1` is lower in “hERG current change (%, negative = inhibition) at 10uM” value: 9.97% for the first, 2.56% for the second.

Compared with `O=C(Nc1cccc(Cl)c1)OCc1cn(-c2ccc(Cl)cc2)nn1`, `O=C(Nc1ccccc1)OCc1cn(-c2ccc(Cl)cc2)nn1` is higher in “hERG current change (%, negative = inhibition) at 10uM” value: 1.69% for the first, 22.3% for the second.

First: OCCc1ccc(O)c(-n2nc3ccccc3n2)c1
Second: N#Cc1ccc(COc2ccc(CCO)cc2-n2nc3ccccc3n2)cc1
The “hERG current change (%, negative = inhibition) at 10uM” value of the first is higher: -17.1% for the first, -66.6% for the second.

First: COC(=O)CCC(=O)OC1(C)C(=O)C=C2C=C(C3CC3)N(CCCCO)C=C2C1=O (stereo not drawn)
Second: CCOCCCNCc1cccc(OC)c1.O=C(O)C(=O)O
The “hERG current change (%, negative = inhibition) at 10uM” value of the first is higher: 4.26% for the first, 3.11% for the second.

First: CCOc1ccc(Br)cc1CNCCN1CCOCC1
Second: CCOCCCNCc1cc(Br)ccc1OCC.Cl
The “hERG current change (%, negative = inhibition) at 10uM” value of the first is higher: 1.31% for the first, -55.5% for the second.

First: CCOCCCNCc1ccc(OCc2ccc(F)cc2)c(OC)c1.Cl
Second: CCOCCCNCc1cccc(OCc2ccc(F)cc2)c1
The “hERG current change (%, negative = inhibition) at 10uM” value of the first is higher: -33.6% for the first, -50.1% for the second.

Compared with `CCOCCCNCc1cc(Br)ccc1OCc1ccccc1`, `CCOCCCNCc1cc(Cl)ccc1OCC.Cl` is higher in “hERG current change (%, negative = inhibition) at 10uM” value: -68.1% for the first, -11.8% for the second.

Going from `CC1CC(C)CN(C(=O)c2ccncc2)C1` (stereo not drawn) to `CCN(C(=O)Cn1cnc2cc([N+](=O)[O-])ccc2c1=O)C1CCS(=O)(=O)C1` (stereo not drawn), the “hERG current change (%, negative = inhibition) at 10uM” value falls from 10.1% to 1.53%.

Compared with `COCCNC(=O)C1CC(c2cccc([N+](=O)[O-])c2)=NO1` (stereo not drawn), `O=C(CSc1nc2ccc([N+](=O)[O-])cc2s1)NC1CCS(=O)(=O)C1` (stereo not drawn) is lower in “hERG current change (%, negative = inhibition) at 10uM” value: 15.8% for the first, -5.62% for the second.

Going from `Cc1cc(NC(=O)Cn2nnc3sc4c(c3c2=O)CCCC4)no1` to `c1ccc2c(Nc3nc4c(s3)CCCC4)cccc2c1`, the “hERG current change (%, negative = inhibition) at 10uM” value falls from 9.97% to 2.23%.

Compared with `O=C(NCCc1ccc(Cl)cc1)C1=CC=CN2CCS(=O)(=O)N=C12`, `O=C(NCc1cccc(Cl)c1)C1=CC=CN2CCS(=O)(=O)N=C12` is higher in “hERG current change (%, negative = inhibition) at 10uM” value: -9.31% for the first, -5.54% for the second.

Compared with `CC(NC(=O)C1=CC=CN2CCS(=O)(=O)N=C12)c1ccc(Cl)cc1Cl` (stereo not drawn), `CCN(C(=O)CSc1nc2ccc([N+](=O)[O-])cc2s1)C1CCS(=O)(=O)C1` (stereo not drawn) is lower in “hERG current change (%, negative = inhibition) at 10uM” value: -57.9% for the first, -61.8% for the second.

Going from `CN(C(=O)CSc1nc2ccc([N+](=O)[O-])cc2s1)C1CCS(=O)(=O)C1` (stereo not drawn) to `CCN(C(=O)CN1C(=O)c2ccc([N+](=O)[O-])cc2C1=O)C1CCS(=O)(=O)C1` (stereo not drawn), the “hERG current change (%, negative = inhibition) at 10uM” value rises from -55.9% to 13.8%.

Compared with `O=[N+]([O-])c1cccnc1Sc1ccc(Cl)cc1`, `O=C(Cn1ccc([N+](=O)[O-])n1)Nc1nc2ccccc2s1` is lower in “hERG current change (%, negative = inhibition) at 10uM” value: -11% for the first, -45.8% for the second.

Compared with `CC(C(=O)Nc1nc2ccccc2s1)n1cc([N+](=O)[O-])cn1` (stereo not drawn), `O=C(Cn1cc([N+](=O)[O-])cn1)Nc1nc2ccccc2s1` is lower in “hERG current change (%, negative = inhibition) at 10uM” value: -69.5% for the first, -74.6% for the second.

For `O=C(Cn1cc([N+](=O)[O-])cn1)Nc1ccccn1`, the “hERG current change (%, negative = inhibition) at 10uM” value was 16.1%.
